Shown are actives, neighbours in structure and some others; about 3.8% of the full set was active somewhere.
PrPC TRFRET: reduces human prion protein on the cell surface; P04156; inhibition, % at 13.8 µM; 370,000 compounds, 0.43% hits; cell surface PrPC, TR-FRET read-out; in the data active = inhibition above about 24%
Y pestis TopoI: blocks Yersinia pestis topoisomerase I activity. Y. pestis Topo-I cleavage product accumulation, plate reader. activity, % at 10 µM. 360,000 compounds, 0.064% hits; in the data active = activity above about 50%, passing the limit was not always enough
GDH-TPI counter-1: counter-screen for M. tuberculosis FBA inhibitors: GDH-TPI coupled enzymes; GDH-TPI coupled enzyme counterscreen, NADH absorbance; inhibition, % at 4.8 µM; 360,000 compounds, 1.2% hits; in the data active = inhibition above about 30%
FBA Mtb inh: inhibitors of M. tuberculosis fructose-bisphosphate aldolase | inhibition, % at 1 µM | AID 588726 | 360,000 compounds, 2.3% hits | purified M. tuberculosis FBA, fluorescence read-out
Target sequence (P9WQA3 whole entry, looked up): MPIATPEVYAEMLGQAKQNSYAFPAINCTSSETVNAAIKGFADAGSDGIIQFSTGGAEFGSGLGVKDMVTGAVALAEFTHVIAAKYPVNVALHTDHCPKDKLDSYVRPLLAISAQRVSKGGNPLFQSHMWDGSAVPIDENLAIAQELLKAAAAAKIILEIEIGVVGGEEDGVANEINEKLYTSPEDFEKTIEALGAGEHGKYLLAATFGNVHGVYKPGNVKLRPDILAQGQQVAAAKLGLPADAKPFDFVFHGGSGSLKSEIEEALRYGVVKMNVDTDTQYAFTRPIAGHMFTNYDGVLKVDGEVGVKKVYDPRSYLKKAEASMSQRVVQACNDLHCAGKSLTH
PrP UTR inh: suppresses PrP 5' UTR mRNA reporter expression; cell-based PrP 5' UTR mRNA reporter, plate reader; inhibition, % (concentration not given with the values); 340,000 compounds, 0.35% hits; in the data active = inhibition above about 52%
Mtb hypoxia inh: Mtb hypoxia fluorescent reporter inhibition; fluorescence inhibition, % (no concentration beside the values); M. tuberculosis hypoxia-regulated fluorescent reporter, fluorescence; AID 1159583; 300,000 compounds, 0.1% hits; in the data active = fluorescence inhibition mostly above about 23%, no sharp cut-off; inactive = mostly below about 17%
Mtb FBA inh conf: confirmation of M. tuberculosis fructose-bisphosphate aldolase inhibitors; purified M. tuberculosis FBA, fluorescence read-out; 5,600 compounds, 78% hits; shares compounds with FBA Mtb inh; inhibition, % at 1 µM
GDH-TPI counter-2: counter-screen for M. tuberculosis FBA inhibitors: GDH-TPI coupled enzyme inhibition; shares compounds with FBA Mtb inh; GDH-TPI coupled enzyme counterscreen, fluorescence; inhibition, % at 1 µM; 5,600 compounds, 81% hits; AID 652141; in the data active = inhibition above about 10%
Numbers stand for hits; i = inactive; nt = no result shown; + = active, no number; ! = a repeat was not active. Rule as the data show it, unless noted: active = inhibition above about 27%; inactive = the rest.

SMILES | PrPC TRFRET | Y pestis TopoI | GDH-TPI counter-1 | FBA Mtb inh | PrP UTR inh | Mtb hypoxia inh | Mtb FBA inh conf | GDH-TPI counter-2
CCOC(=O)C1=C(COC(=O)c2ccc(C)c(S(=O)(=O)N3CCOCC3)c2)NC(=O)NC1C (stereo unspecified) | i | i | i | i | i | i | nt | nt
COc1ccc(-c2nc(C#N)c(NCc3ccc(F)cc3)o2)cc1OC | i | i | i | 103 | i | i | 74 | 55
COC(=O)[C@@]12CCCN1C(c1ccc(-c3cccc(Cl)c3)cc1)C1C(=O)N(C)C(=O)C12 (stereo partly specified) | nt | nt | nt | nt | nt | i | nt | nt
O=[N+]([O-])c1cccc2ccc(C=Cc3ccc(Cl)cc3)nc12 | nt | nt | nt | nt | nt | i | nt | nt
CCN(CC)C(=O)c1[nH]cnc1C(=O)NC(C)c1ccccc1 (stereo unspecified) | nt | nt | nt | nt | nt | i | nt | nt
O=C(NCc1ccc2c(c1)OCO2)c1ccccc1Cl | i | i | i | i | i | i | nt | nt
CC(C)(C)c1ccc(SC2=C[C@@]3(O)CC[C@@H](O)[C@@](Sc4ccc(C(C)(C)C)cc4)(C2=O)[C@H]3O)cc1 | i | nt | nt | nt | nt | nt | nt | nt
CNc1cncc(-c2c(OC)cccc2OC)n1 | i | i | i | 77 | nt | nt | + | +
CCC(Oc1ccc2c(c1)C(=O)CC(C)(C)O2)C(=O)NCCN1CCCCCC1 (stereo unspecified) | i | i | i | 59.3 | i | i | i | i
c1ccc(-c2cn3ccccc3n2)cc1 | i | i | i | 35.3 | i | i | i | i
Cc1ccc(-c2nc(=S)c3c(n2CCN2CCOCC2)CC(C)(C)OC3)cc1 | i | i | i | i | i | nt | nt | nt
Cn1cc(-c2cccc(Cl)c2)cc(C#N)c1=O | i | i | i | 43.6 | i | i | 61.6 | 42.5
Cc1c(C)c2ccc(OCC(=O)N3CCOCC3)c(C)c2oc1=O | i | i | i | 81.3 | i | i | i | i
COc1ccc2oc(C(=O)OCC(=O)NC3CCS(=O)(=O)C3)c(C)c2c1 (stereo unspecified) | i | i | i | 53 | nt | nt | 167 | 104
COCCNC(=O)c1ccc(-c2ccc(OC)cc2C)c2ccoc12 | i | i | i | 95 | nt | nt | 55 | 44
CCc1c(C)c2ccc(OCC(N)=O)cc2oc1=O | i | i | i | 88 | i | i | i | i
COC(=O)c1ccccc1NC(=O)N1CCCC1 | i | i | i | 28 | i | i | 102 | 83
O=[N+]([O-])OC1COC2C(O[N+](=O)[O-])COC12 (stereo unspecified) | nt | nt | nt | nt | nt | i | nt | nt
Cc1sc2ncn(N=Cc3ccco3)c(=O)c2c1C | nt | nt | nt | nt | nt | i | nt | nt
COc1ccc2oc(C(=O)OCC(=O)Nc3ccc(NC(C)=O)cc3)c(C)c2c1 | i | i | i | 27 | i | i | 94 | 80
CCCCNC(=O)c1cc2nc(-c3ccccc3)cc(C(F)(F)F)n2n1 | i | i | i | i | i | i | nt | nt
N#Cc1nc(-c2ccccc2Cl)oc1N1CCOCC1 | i | i | i | 33 | i | i | 113 | 92
Cc1cc(=O)oc2c(C)c(OCC(=O)N(C)C)ccc12 | i | i | i | 36.9 | i | nt | 46.0 | 39.7
CC(=NNC(=O)c1ccc(NS(=O)(=O)c2cccs2)cc1)c1ccccn1 | nt | nt | nt | nt | nt | i | nt | nt
CCCCN(C)C(=O)c1cc2cc3ccc(OC)cc3nc2o1 | i | i | i | 78 | i | i | i | i
SMILES | PrPC TRFRET | Y pestis TopoI | GDH-TPI counter-1 | FBA Mtb inh | PrP UTR inh | Mtb hypoxia inh | Mtb FBA inh conf | GDH-TPI counter-2
COc1ccc(-c2nc(NC(=O)CSc3nnc(C)s3)ns2)cc1 | nt | i | i | 41 | i | i | i | i
O=c1[nH]c(NNC(=S)NC2CCCCC2)nc2c1C1(CCCC1)Cc1ccccc1-2 | i | i | i | i | i | i | nt | nt
Cc1cccc(N2CCc3c2nc2ccccc2c3N)c1 | i | i | i | 70! | i | i | 52 | 37
O=C(NN=Cc1ccsc1)c1c[nH]c2ccccc12 | nt | nt | nt | nt | nt | i | nt | nt
CCOC(=O)c1cc(CC)sc1N=CC1=C(O)CC(C)(C)CC1=O | nt | nt | nt | nt | nt | i | nt | nt
CCOC(=O)c1cc2nc(-c3ccco3)cc(C(F)(F)F)n2n1 | i | i | i | 28 | i | i | + | +
COc1ccc(NC(=O)CN(C)C(=O)c2cc(-c3ccc(OC)cc3)nc3ccccc23)cc1 | i | i | i | 35 | i | i | 49 | 36
CCN(CC(=O)Nc1ccc2c(c1)OCCO2)S(=O)(=O)c1cccs1 | i | i | i | 39 | i | nt | 75 | 71
